Measurements from the supplement of paper PMC7556523.

The molecules below were run on Sporothrix brasiliensis CBS 133006 (assay: growth inhibition relative to untreated control; higher = more growth inhibition (more antifungal activity), active = 80 or more; extreme values may be limits of the assay). Settings: 1 µM; 48 h.
In short: (§1)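 Each value is the percent growth inhibition compared with cells left untreated. Reference isolates were grown as yeast-form cells in brain heart infusion broth with 2% glucose for 7 days at 36°C, then exposed at 1 x 10^5 CFU/ml to library compounds at a final 1 μM for 48 h at 35°C in 5% CO2. Growth was inspected visually under an inverted light microscope and quantified by spectrophotometric readings, with runs in quadruplicate.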

Growth inhibition, inactive:
COc1cccc2c(C)nc(N=C(N)N)nc12 10%
CC(=O)Nc1ccc(NC(=O)c2cc(-c3cc(Cl)ccc3O)n[nH]2)cc1 9.5%
Cc1nc(-c2cccc(NCc3ccccc3)c2)[nH]c1C 1.25%
CNC(=O)C1Cc2c([nH]c3cc(Cl)ccc23)C2(CCN(CCc3ccccc3)CC2)N1 (stereo unspecified) 10.8%
Cc1nn2c(=O)c3c([nH]c2c1-c1ccc(Cl)cc1)CCCC3 12.8%
COC(=O)c1c(NC(=O)c2c(F)c(F)c(F)c(F)c2F)sc2c1CCCCC2 13.8%
COc1ccc(Cn2cnc3c(-c4ccco4)nc(Cl)nc32)cc1 15.8%
O[C@@H](c1cc(C(F)(F)F)nc2c(C(F)(F)F)cccc12)[C@H]1CCCCN1 6%
Cc1cc(Cl)c(S(=O)(=O)N2CCCC2)cc1OCC(=O)NC1CCCCC1 8%
CCOc1ccc(-c2nc(NC(=O)CS(=O)(=O)c3ccccc3)sc2C)cc1 5.25%
COc1cccc(OC)c1C(=O)Nc1ccc(Cl)c(-c2nc3ccccc3s2)c1 7.75%
CC(C)(C(=O)Nc1ccc(F)cc1)n1cc(-c2ccccc2F)cn1 0%
COc1ccc2nc(C)cc(OCC(=O)NCc3ccccc3)c2c1 1.75%
O=C(C(Cc1c[nH]c2ccccc12)NS(=O)(=O)c1ccc(Cl)cc1)N1CCCCC1 (stereo unspecified) 5.75%
COc1ccc(CCN2CCC(NCc3cccc(N(C)C)c3)CC2)cc1 29%
COc1ccc2nc(C)cc(OCC(=O)Nc3ccccc3OC)c2c1 6%
CCOC(=O)NC(=O)c1ccsc1NC(=O)c1nc2ccccc2s1 32.8%
CC(C)(C)c1cnc(NC(=O)c2ccccc2O)s1 8%
CN(C)c1cc(NC(=O)Nc2ccccc2)c2ccccc2n1 0%
CCC(=O)Nc1ccccc1C(=O)Nc1ccccn1 0%
CNC(=O)c1nn(C)c2c1C(C)(C)Cc1cnc(Nc3ccc(N4CCN(C)CC4)cc3)nc1-2 37.5%
Cc1ccc2nc(C)c(-c3ccn(Cc4ccccc4)n3)n2c1 44.8%
c1ccc(-c2cc(N3CCCCC3)c3ccccc3n2)nc1 35.2%
CCCCc1ccc(NC(=O)Nc2ccc(O[C@H]3CCCC[C@@H]3N(C)c3ccccc3)c(F)c2)cc1 0%
Cc1nn2c(O)c3c(nc2c1-c1ccc(F)cc1)CCCC3 7%
Cc1cc(C)c2cc(C(=O)NC3CCCCCCC3)[nH]c2c1 6%
CC(C)(C)n1nc(Cc2ccc(F)c(Cl)c2)c2c(N)ncnc21 14.2%
CC(=O)NC[C@@H]1CN(c2ccc(N3CCOCC3)c(F)c2)C(=O)O1 1.75%
O=C(Nc1ccccc1-c1nc2c(C(=O)O)cccc2o1)c1ccccc1 1%
Cc1nn(C)cc1C(C)Nc1nncc(-c2ccc(C(F)(F)F)cc2)n1 (stereo unspecified) 16%
Cc1nc(-c2ccccn2)nc(N2CCC(Cc3ccccc3)C2)c1Cl (stereo unspecified) 63%
c1ccc(Oc2ccc(-c3cc(CN4CCOCC4)[nH]n3)cc2)cc1 2.25%
COc1ccc2nccc(NC(=O)C3CCN(CCc4ccc(Cl)cc4)CC3)c2n1 39%
CCc1ccc(S(=O)(=O)Nc2cc(CN3CCN(CCC(C)C)CC3)ccc2C)cc1 1.75%
N#CCN(CCCCN1CCN(c2ccc(F)cc2)CC1)C(=O)OCc1ccccc1 11.2%
Cc1cc(NC(=O)c2ccc(Oc3ccc(Cl)cc3O)o2)no1 18.8%
CS(=O)(=O)c1cccc(-c2cnc3[nH]cc(-c4ccc(CCC(=O)O)cc4)c3c2)c1 4.25%
Cc1c[nH]c(CCNC(=O)c2cc(-c3ccc(Cl)cc3)cs2)n1 4%

The molecules below were run on Sporothrix schenckii ATCC 32286 in the same assay as above. Settings: 1 µM; 48 h.
In short: as §1

Growth inhibition, inactive:
COc1cccc2c(C)nc(N=C(N)N)nc12 20.8%
CC(=O)Nc1ccc(NC(=O)c2cc(-c3cc(Cl)ccc3O)n[nH]2)cc1 0%
Cc1nc(-c2cccc(NCc3ccccc3)c2)[nH]c1C 10.2%
CNC(=O)C1Cc2c([nH]c3cc(Cl)ccc23)C2(CCN(CCc3ccccc3)CC2)N1 (stereo unspecified) 0%
Cc1nn2c(=O)c3c([nH]c2c1-c1ccc(Cl)cc1)CCCC3 15.8%
COC(=O)c1c(NC(=O)c2c(F)c(F)c(F)c(F)c2F)sc2c1CCCCC2 0.75%
COc1ccc(Cn2cnc3c(-c4ccco4)nc(Cl)nc32)cc1 17.8%
O[C@@H](c1cc(C(F)(F)F)nc2c(C(F)(F)F)cccc12)[C@H]1CCCCN1 15.2%
Cc1cc(Cl)c(S(=O)(=O)N2CCCC2)cc1OCC(=O)NC1CCCCC1 0%
CCOc1ccc(-c2nc(NC(=O)CS(=O)(=O)c3ccccc3)sc2C)cc1 0.5%
COc1cccc(OC)c1C(=O)Nc1ccc(Cl)c(-c2nc3ccccc3s2)c1 0.75%
CC(C)(C(=O)Nc1ccc(F)cc1)n1cc(-c2ccccc2F)cn1 11%
COc1ccc2nc(C)cc(OCC(=O)NCc3ccccc3)c2c1 14.8%
O=C(C(Cc1c[nH]c2ccccc12)NS(=O)(=O)c1ccc(Cl)cc1)N1CCCCC1 (stereo unspecified) 4%
COc1ccc(CCN2CCC(NCc3cccc(N(C)C)c3)CC2)cc1 9.75%
COc1ccc2nc(C)cc(OCC(=O)Nc3ccccc3OC)c2c1 0.75%
CCOC(=O)NC(=O)c1ccsc1NC(=O)c1nc2ccccc2s1 2.25%
CC(C)(C)c1cnc(NC(=O)c2ccccc2O)s1 0%
CN(C)c1cc(NC(=O)Nc2ccccc2)c2ccccc2n1 0.75%
CCC(=O)Nc1ccccc1C(=O)Nc1ccccn1 1.5%
CNC(=O)c1nn(C)c2c1C(C)(C)Cc1cnc(Nc3ccc(N4CCN(C)CC4)cc3)nc1-2 1.25%
Cc1ccc2nc(C)c(-c3ccn(Cc4ccccc4)n3)n2c1 36.5%
c1ccc(-c2cc(N3CCCCC3)c3ccccc3n2)nc1 14.8%
CCCCc1ccc(NC(=O)Nc2ccc(O[C@H]3CCCC[C@@H]3N(C)c3ccccc3)c(F)c2)cc1 4.25%
Cc1nn2c(O)c3c(nc2c1-c1ccc(F)cc1)CCCC3 6.5%
Cc1cc(C)c2cc(C(=O)NC3CCCCCCC3)[nH]c2c1 6.25%
CC(C)(C)n1nc(Cc2ccc(F)c(Cl)c2)c2c(N)ncnc21 0%
CC(=O)NC[C@@H]1CN(c2ccc(N3CCOCC3)c(F)c2)C(=O)O1 12.5%
O=C(Nc1ccccc1-c1nc2c(C(=O)O)cccc2o1)c1ccccc1 0%
Cc1nn(C)cc1C(C)Nc1nncc(-c2ccc(C(F)(F)F)cc2)n1 (stereo unspecified) 4.75%
Cc1nc(-c2ccccn2)nc(N2CCC(Cc3ccccc3)C2)c1Cl (stereo unspecified) 13%
c1ccc(Oc2ccc(-c3cc(CN4CCOCC4)[nH]n3)cc2)cc1 5.75%
COc1ccc2nccc(NC(=O)C3CCN(CCc4ccc(Cl)cc4)CC3)c2n1 0%
CCc1ccc(S(=O)(=O)Nc2cc(CN3CCN(CCC(C)C)CC3)ccc2C)cc1 21.2%
N#CCN(CCCCN1CCN(c2ccc(F)cc2)CC1)C(=O)OCc1ccccc1 2.5%
Cc1cc(NC(=O)c2ccc(Oc3ccc(Cl)cc3O)o2)no1 2.75%
CS(=O)(=O)c1cccc(-c2cnc3[nH]cc(-c4ccc(CCC(=O)O)cc4)c3c2)c1 0%
Cc1c[nH]c(CCNC(=O)c2cc(-c3ccc(Cl)cc3)cs2)n1 0%
